Test results published in PubChem BioAssay (NCATS).
Records with an inconclusive call do not appear. A number with no mark means an inactive call. The source made the active and inactive calls. The call rests on the fitted dose curve; in most records, active means well fitted inhibition curve with a large enough effect; inconclusive means small, poorly fitted or top-dose-only effect; inactive means no such curve, though single readings can be large or run the other way.

Assay: BET inhibitor-based combinations targeting novel dependencies in MECOM-rearranged (r) AML: SET-2 cell line (AID 2202231); further: nearly all actives have a fitted effect of over 35% in size
Conditions: SET-2 AML cells viability, CellTiter-Glo luminescence, 48 h; viability: stronger effect = lower value, series mostly up to about 46 µM
Source text: Ecotropic viral insertion site 1 (EVI1) is located on chromosome 3q26.2 as part of the MECOM (MDS and EVI1 complex) locus. Under normal hematopoiesis, EVI1 is a regulator of hematopoietic stem cell maintenance and self-renewal and EVI1 levels decrease as the cells differentiate. In approximately 5-10% of de novo acute myeloid leukemia (AML) EVI1 is aberrantly expressed, including Chromosomal inv(3)(q21;q26.2) or t(3;3)(q21;q26.2) alterations (MECOM-r) that account for about 50% of AML with EVI1 overexpression 31. AMLs with high levels of EVI1 have a poor prognosis and an overall survival time averaging between 10-14 months. EVI1 overexpression confers resistance in leukemia cells, highlighting the need to develop new targeted therapies for EVI1 overexpressing AMLs.
Here, we performed an unbiased chemical drug screening by evaluating the single agent activity of a collection of 2,480 oncology-focused, approved and investigational drugs (NCATS Mechanism Interrogation Plates, MIPE v5.0) against a panel of seven AML cell lines. These included four MECOM-r cell-lines (AML-191, AML-194, UCSD-AML1 and HNT-34) and three non-MECOM-r AMLs (MV4-11, OCI-AML3 and SET-2). Exploiting the mechanistic redundancy built in the library, we identified target-level sensitivities in MECOM-r AML cells and relative activity as compared to other AML subtypes.
A collection of 2480 mechanistically annotated dugs (MIPE v5.0) was used to screen four 3q26.2 rearranged AML cell lines and three non-3q26.2 rearranged AML cell lines. This library purposely exploits redundancy by including multiple inhibitors of key onco-targets, while simultaneously encompassing mechanistic diversity, targeting more than 800 distinct mechanisms of action. Briefly, cells were seeded in 5 uL of growth media using a Multidrop Combi dispenser into 1536 well white polystyrene tissue culture treated plates (Corning) at a density of 500cells/well. For each cell-line, for each of the 2480 drugs in MIPE v5.0 library, an 11-point dose curve was generated via a 1536 pin-tool. Plates were incubated for 48 hr at standard incubator conditions, covered by a stainless steel gasketed lid to prevent evaporation. Cell viability was determined by luminescence based, Cell Titer Glo assay (Promega). In detail, 3 uL of Cell Titer Glo were added to each well and plates were incubated at room temperature for 15 min with a stainless-steel lid in place. Luminescence readings were taken using a Viewlux (PerkinElmer) with a 2 s exposure time per plate. Compound dose-response curves were normalized to DMSO and empty well controls on each plate. Quantitative drug activity data from dose-response curves was determined utilizing area Under the Curve (AUC) and Z-transformed AUC (Z-AUC, a mean-centering transformation applied to each individual cell-line screened).
Potency means the concentration at half of the fitted maximal effect.

| Compound | viability [%] | Potency | outcome |
| --- | --- | --- | --- |
| CN1C(=O)[C@@H](NC(=O)c2n[nH]c(Cc3ccccc3)n2)COc2ccccc21 | 110 |  |  |
| CC1(C)O[C@@H]2C[C@H]3[C@@H]4CCC5=CC(=O)C=C[C@]5(C)[C@H]4[C@@H](O)C[C@]3(C)[C@]2(C(=O)CO)O1 | 114 |  |  |
| Clc1ccc(-c2nc3sccn3c2/C=N/OCc2ccc(Cl)c(Cl)c2)cc1 | 112 |  |  |
| C[C@@H](Nc1ncnc2[nH]c(-c3ccc(O)cc3)cc12)c1ccccc1 |  | 5.25 µM (active) |  |
| O=C1NC(=O)/C(=C\c2ccc(-c3ccc(F)cc3)o2)S1 |  | 20.9 µM (active) |  |
| Clc1ccc(CCC(Cn2ccnc2)Sc2c(Cl)cccc2Cl)cc1 (stereo not given) | 81.3 |  |  |
| C[C@H](NC(=O)[C@H]1NCC[C@@H]1O)c1ccc(-c2noc(CCC3CCCC3)n2)cc1 |  |  | inactive; activator; fitted 0.0033 uM |
| C[C@@H](O)[C@@H]1NC(=O)[C@H](CCCCN)NC(=O)[C@@H](Cc2c[nH]c3ccccc23)NC(=O)[C@H](Cc2ccccc2)NC(=O)[C@@H](NC(=O)[C@H](N)Cc2ccccc2)CSSC[C@@H](C(=O)N[C@H](CO)[C@@H](C)O)NC1=O | 114 |  |  |
| Cc1cnc(NC(=O)Nc2cc(Br)c(C)cc2OC[C@@H]2CNCCO2)cn1 |  | 4.17 µM (active) |  |
| CSc1ccc(C(=O)/C=C/c2cc(C)c(OC(C)(C)C(=O)O)c(C)c2)cc1 |  | 34 µM (active) |  |
| COc1ccc(C(=O)N2CCN(C(=O)/C=C/c3ccc(Br)cc3)CC2)cc1 | 111 |  |  |
| O=C(CO)N1CCC(c2[nH]nc(-c3ccc(Cl)cc3)c2-c2ccncn2)CC1 | 101 |  |  |
| Cc1cc(-c2cnn3c(NCC4CC(C)(O)C4)cc(Oc4cccnc4)nc23)ccc1C(=O)NC1CC1 (stereo not given) |  | 1.18 µM (active) |  |
| CC[C@@H]1[C@H](F)C(=O)N[C@@H]1COc1nccc2cc(C(N)=O)c(OC)cc12 |  | 14.8 µM (active) |  |
| Cc1ccc(C(=O)Nc2ccc(CN3CCN(C)CC3)c(C(F)(F)F)c2)cc1C#Cc1cnc2[nH]ncc2c1 |  | 4.17 µM (active) |  |
| CC(C)c1c(-c2ccccc2)nc2c(C#N)c[nH]n2c1=O | 118 |  |  |
| C[C@H]1[C@H](C)CC[C@]2(C(=O)O)CC[C@]3(C)C(=CC[C@@H]4[C@@]5(C)C[C@@H](O)[C@H](O)[C@@](C)(CO)[C@@H]5CC[C@]43C)[C@H]12 | 104 |  |  |
| COc1ccc(N2C(=O)N(c3c(C)cccc3Cl)Cc3cnc(Nc4ccc(C5CCN(C)CC5)cc4OC)nc32)nc1 |  | 16.6 µM (active) |  |
| CC(C)=CCC[C@](C)(O[C@@H]1O[C@H](CO[C@@H]2O[C@H](CO)[C@@H](O)[C@H](O)[C@H]2O)[C@@H](O)[C@H](O)[C@H]1O)[C@H]1CC[C@]2(C)[C@@H]1[C@H](O)C[C@@H]1[C@@]3(C)CC[C@H](O[C@@H]4O[C@H](CO)[C@@H](O)[C@H](O)[C@H]4O[C@@H]4O[C@H](CO)[C@@H](O)[C@H](O)[C@H]4O)C(C)(C)[C@@H]3CC[C@]12C | 121 |  |  |
| C[C@H]1[C@H](O)O[C@@H]2O[C@@]3(C)CC[C@H]4[C@H](C)CC[C@@H]1[C@@]24OO3 |  | 1.32 µM (active) |  |

| Compound | viability [%] | Potency | outcome |
| --- | --- | --- | --- |
| COC(=O)Nc1nc2ccc(C(=O)c3ccccc3)cc2[nH]1 |  | 0.833 µM (active) |  |
| O=C(Nc1ccccc1)Nc1ccc(-c2ccc(C(=O)[C@@H]3CCC[C@H]3C(=O)O)cc2)cc1 | 105 |  |  |
| CC1Cc2ccccc2N1C(=O)Cc1nc(N2CCOCC2)cc(=O)[nH]1 (stereo not given) | 99.9 |  |  |
| C=CC(=O)N1CC/C(=C\c2ccc(F)c([N+](=O)[O-])c2)C(=O)/C(=C/c2ccc(F)c([N+](=O)[O-])c2)C1 |  | 0.148 µM (active) |  |
| O=C(O)c1cccnc1 | 118 |  |  |
| CN(C)Cc1cccc(N=C(c2ccccc2)c2c(O)[nH]c3cc(C(=O)N(C)C)ccc23)c1 |  | 20.9 µM (active) |  |
| C=CC(=O)Nc1ccc2ncnc(Nc3cccc(Br)c3)c2c1 |  | 26.3 µM (active) |  |
| C[C@H](NC(=O)c1c(N)nn2cccnc12)c1cc2cccc(C#Cc3cnn(C)c3)c2c(=O)n1-c1ccccc1 | 101 |  |  |
| Cc1c(-c2cnccn2)ssc1=S | 94.7 |  |  |
| COc1ccc2c(c1)c(C1=C(c3c[nH]c4ccccc34)C(=O)NC1=O)cn2CCCN(C)C |  | 23.5 µM (active) |  |
| CCCc1cc(C)[nH]c(=O)c1CNC(=O)c1cc(-c2ccc(N3CCN(C(C)C)CC3)nc2)cc2c1cnn2C(C)C | 110 |  |  |
| CN[C@@H]1[C@@H](O)[C@@H](O[C@@H]2[C@@H](O)[C@H](O[C@H]3O[C@H](CN)[C@@H](O)[C@H](O)[C@H]3O)[C@@H](N)C[C@H]2NC(=O)C(O)CN)OC[C@]1(C)O (stereo not given in full) | 116 |  |  |
| COc1cccc2c1C(=O)c1c(O)c3c(c(O)c1C2=O)C[C@@](O)(C(C)=O)C[C@@H]3O[C@H]1C[C@H](N)[C@H](O)[C@H](C)O1 |  | 0.59 µM (active) |  |
| CCCS(=O)(=O)c1nc(NC2CC2)cc(-c2ccc3c(ccn3C3CC(C)(C)NC(C)(C)C3)c2)n1 |  | 2.21 µM (active) |  |
| C[C@@H]1CC(=O)Nc2cccc(-c3ccc4c(c3)c(-c3cnn(C)c3)nn4C)c2N1 |  | 6.61 µM (active) |  |
| O=C(Nc1cccnc1)c1cc(-c2ccnc(F)c2)ccc1OCc1ccccc1 | 121 |  |  |
| O=C(O)C1(Cc2cccc(Nc3nccs3)n2)CCC(Oc2cccc(Cl)c2F)CC1 (stereo not given) |  | 1.66 µM (active) |  |
| Clc1cccc(-c2ccc(-c3nnc(CCCc4ccc5cccnc5n4)o3)cc2)c1 | 119 |  |  |
| CCN1CCN(Cc2ccc(-c3cc4c(N[C@H](C)c5ccccc5)ncnc4[nH]3)cc2)CC1 |  | 23.5 µM (active) |  |
| CCn1cc(-c2ccnc3[nH]c(-c4cccc(CN(C)C)c4)cc23)c(-c2ccc(NC(=O)N(C)C)cc2)n1 |  | 16.6 µM (active) |  |
